Consider 40 compounds from PubChem BioAssay (NCATS).

Where “and” joins values, the source holds several entries; their conditions need not be identical. Equal entries are not always repeated. Inconclusive results are not listed. Calls of active or inactive are those of the source. Calls follow the shape of the dose curve; as a rule, active = well fitted activation curve with a large enough effect; inconclusive = small, poorly fitted or top-dose-only effect; inactive = flat fitted curve, though single readings scatter.
Potency is read from the fitted curve at half-maximal effect.

A short description of the assay: qHTS assay for environmental chemicals that activate the Aryl hydrocarbon Receptor (AhR) signaling pathway (AID 651777). Also: nearly all actives have a fitted effect of over 15% in size. As to activation: % of control where 0% means no effect. The conditions noted are these: 1A2-DRE human hepatoma cells, luciferase, 24 h; activation: hits give high values. From the text:
National Center for Advancing Translational Sciences [NCATS]
NIH Chemical Genomics Center [NCGC]
U.S. Environmental Protection Agency [EPA]
National Institutes of Environmental Health Sciences [NIEHS]
National Toxicology Program [NTP]
The Aryl hydrocarbon Receptor (AhR) plays a critical role in the development of cancer or neoplasm and its formation is most likely due to genetic mutations and the influence of environment. Exposure to environmental pollutants such as polycyclic aromatic hydrocarbons (PAH), their halogenated derivatives and heterocyclic amines causes the induction of phase I and II enzymes. The transcriptional activation of CYP1A2 is directly regulated by AhR.
A cell based assay (1A2-DRE cells, developed by Puracyp, Inc., CA) was used to assess the activation of AhR. Human hepatoma cells were stably transfected with the dioxin response element (DRE) and CYP1A2 promoter fused to a luciferase gene. Increased luciferase activity can be used to identify the compounds that cause the induction of CYP1A2 and AhR activation.
1,200 cells in 5 uL/well were dispensed into white wall/solid bottom 1536-well plates using a Multidrop Combi (Thermo Scientific) dispenser. Following transfer of 23 nL compound or DMSO vehicle by a pin tool, the plates were incubated 24 hr at 37 C and 5% CO2. 5 ul One-Glo (Promega) was then added to each well and following 30 min incubation at room temperature, luciferase activity was quantified on a ViewLux CCD-based plate reader.
(In qHTS, concentration-response curves come from the screen itself.)
In the case of `O=S(=O)(O)C(F)(F)C(F)(F)C(F)(F)C(F)(F)F`, the activation was 1.87% (inactive) and 3.11% (inactive). On the same count and under the same terms, the figure for `CS(=O)(=O)c1ccc(C(=O)C2C(=O)CCCC2=O)c([N+](=O)[O-])c1` is 3.32% (inactive). Consider `COc1nn(CSP(=S)(OC)OC)c(=O)s1`, for which the activation was -1.09% (inactive). On to `COc1ccc(C(c2ccc(OC)cc2)C(Cl)(Cl)Cl)cc1`, for which the activation was 1.39% (inactive) and 11.4% (inactive) and 6.25% (inactive).

Consider `CCCCCCCCc1ccc(O)cc1`, for which the activation was 1.65% (inactive) and 1.55% (inactive). The same measure, in the same setting: the figure for `CCOCCOC(C)=O` is -0.221% (inactive); for `O=C(O)COc1ccccc1` it is 0.99% (inactive); for `OCCCBr` it is 1.3% (inactive). The same measure, in the same setting: the figure for `O=C(O)COc1nc(Cl)c(Cl)cc1Cl` is 0.732% (inactive). Take `CN(C)NC(=O)CCC(=O)O`: the activation is 0.139% (inactive) and -1.5% (inactive).

On to `CC(C)Oc1cccc(NC(=O)c2ccccc2C(F)(F)F)c1`, for which the activation was 11.8% (inactive). Regarding `CCCCC(CC)COC(=O)c1ccccc1C(=O)OCC(CC)CCCC` (stereo not given), the activation was -0.0838% (inactive) and 0.859% (inactive).

`CC(=O)[O][Hg][c]1ccccc1`: the activation was -9.33% (inactive) and -11.2% (inactive). As to `Nc1ccccc1N`, the Potency was 39.8 µM (active). `ClC1=C(Cl)[C@]2(Cl)[C@@H]3[C@@H]4C[C@@H]([C@H]5O[C@@H]45)[C@@H]3[C@@]1(Cl)C2(Cl)Cl`: the activation was -1.01% (inactive). For `O=C(O)c1cc(Oc2ccc(C(F)(F)F)cc2Cl)ccc1[N+](=O)[O-]`, the activation was 2.44% (inactive). As to `O=[N+]([O-])c1cc([N+](=O)[O-])c2ccccc2c1`, the activation was 11.7% (inactive).

Consider `CC(C)(C)C(O)C(Oc1ccc(Cl)cc1)n1cncn1` (stereo not given), for which the activation was 5.62% (inactive).

As to `O=S(=O)(c1ccc(Cl)cc1)c1ccc(Cl)cc1`, the activation is -0.947% (inactive) and -1.11% (inactive) and 1.55% (inactive).

On to `CCOP(=O)(NC(C)C)Oc1ccc(SC)c(C)c1` (stereo not given), for which the activation is 4% (inactive) and 2.89% (inactive). On to `O=[N+]([O-])c1c(Cl)c(Cl)cc(Cl)c1Cl`, for which the activation is 4.33% (inactive).

As for `Nc1ccc(Sc2ccc(N)cc2)cc1`, the activation is 6.89% (inactive) and 6.82% (inactive).

Turning to `CCCCOC(=O)c1ccccc1C(=O)OCc1ccccc1`, the activation is 12.8% (inactive) and 3.39% (inactive). Turning to `CCCCCCCCCC(CC)c1ccc(S(=O)(=O)O)cc1` (stereo not given), the activation was -1.06% (inactive).

On to `Nc1cccc2c(N)cccc12`, for which the Potency was 25.1 µM (active).

For the compound `Cc1cc(O)ccc1Cl`, the activation is -0.735% (inactive). For `O=C(O)C(Cl)Cl`, the activation is 3.85% (inactive) and 0.254% (inactive). The same measure, in the same setting: the figure for `CCO/N=C(\CC)C1=C(O)CC(c2c(C)cc(C)cc2C)CC1=O` (stereo not given) is -2.09% (inactive). As for `Nc1ccc(Cl)cc1N`, the Potency is 50.1 µM (active) and 39.8 µM (active).

For `c1cc2ccc3cccc4ccc(c1)c2c34`, the activation was -0.0456% (inactive) and 4.28% (inactive).

`C=CCC1=C(C)C(OC(=O)C2C(C=C(C)C)C2(C)C)CC1=O` (stereo not given): the activation was 0.269% (inactive) and 0.976% (inactive). `O=[N+]([O-])c1c2ccccc2cc2ccccc12`: the activation is 10% (inactive). Consider `C1CCC(NC2CCCCC2)CC1`, for which the activation is -1.28% (inactive) and -0.443% (inactive) and 0.0289% (inactive). Still for that read-out and setting: the figure for `O=S(=O)(O)C(F)(F)C(F)(F)C(F)(F)C(F)(F)C(F)(F)C(F)(F)C(F)(F)C(F)(F)F` is 1.49% (inactive) and 0.543% (inactive); for `Nc1ccc(Cl)cc1` it is 0.816% (inactive); for `COCCOCCO` it is -0.559% (inactive) and 0.0587% (inactive). As for `CCCCCC[C@H]1C(=O)O[C@H](C)[C@H](NC(=O)c2cccc(NC=O)c2O)C(=O)O[C@@H](C)[C@@H]1OC(=O)CC(C)C`, the activation was -1.12% (inactive). As for `COC(C)(C)CCCC(C)C/C=C/C(C)=C/C(=O)OC(C)C` (stereo not given), the activation is 4.38% (inactive) and 10.5% (inactive). `CCCCCCCCCCCCCCCC[N+](C)(C)C`: the activation is 0.975% (inactive) and 0.339% (inactive).

In the case of `C=CC(=O)NCNC(=O)C=C`, the activation was 1.7% (inactive) and 2.02% (inactive).
